MITF primary: inhibitors of human MITF; AlphaScreen MITF homodimerization, bead proximity signal; inhibition, % at 2.6 µM; 650,000 tested, 0.91% active; AID 1259374; in the data active = inhibition above about 50%;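 note: 0% = vehicle wells with protein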
Target sequence (O75030 whole entry, looked up): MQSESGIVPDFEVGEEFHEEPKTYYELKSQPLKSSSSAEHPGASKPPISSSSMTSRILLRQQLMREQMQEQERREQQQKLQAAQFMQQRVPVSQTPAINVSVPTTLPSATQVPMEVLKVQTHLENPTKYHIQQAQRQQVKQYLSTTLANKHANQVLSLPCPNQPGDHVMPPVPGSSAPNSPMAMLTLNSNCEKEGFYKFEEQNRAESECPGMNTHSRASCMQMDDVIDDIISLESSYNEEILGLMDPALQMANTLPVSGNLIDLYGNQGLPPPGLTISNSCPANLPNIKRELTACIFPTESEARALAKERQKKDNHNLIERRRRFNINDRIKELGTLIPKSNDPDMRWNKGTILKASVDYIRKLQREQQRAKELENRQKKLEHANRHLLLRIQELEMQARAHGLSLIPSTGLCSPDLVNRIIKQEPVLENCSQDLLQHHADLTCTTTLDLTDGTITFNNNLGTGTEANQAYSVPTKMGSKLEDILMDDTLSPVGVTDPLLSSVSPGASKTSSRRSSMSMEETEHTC
FBW7 activator: human FBW7 E3 ligase activation, primary screen; Q969H0; AlphaScreen FBW7–phospho-cyclin E peptide binding, activator screen; normalized activity (activation), % at 26.1 µM; 650,000 tested, 0.13% active; AID 1259310; in the data active = normalized activity above about 1.9%;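 note: purified mutant Fbw7 with reduced substrate affinity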
TEAD-YAP block: TEAD-YAP interaction inhibition; HEK-TIYL cells, TEAD-Gal4/YAP UAS-luciferase luminescence; 640,000 tested, 1.4% active; AID 1259422; inhibition, % at 9.12 µM; in the data active = inhibition above about 32%;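 note: 0% = median of test compound wells and 100% = reference inhibitor wells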
GPR151 activ: human GPR151 activation; PathHunter beta-arrestin GPR151 cells, luminescence; activation, % at 11.2 µM; Q8TDV0; 650,000 tested, 1% active; AID 1508602; in the data active = activation above about 4.9%;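 note: 0% = median of compound wells and 100% = cells with positive control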
Numbers without * were called inactive. In the library only some 3.4% were active in any assay of this set; here they are far more common.

SMILES | MITF primary | FBW7 activator | TEAD-YAP block | GPR151 activ
Cn1c(-c2ccccc2)c(C(C[N+](=O)[O-])c2ccc(C(F)(F)F)cc2)c2ccccc21 (configuration not stated) | -1.6 | -0.1 | -7.0 | -0.9
Cc1cccc(NC(c2ccc3c(c2)OCO3)c2ccc3cccnc3c2O)n1 (configuration not stated) | 14.7 | -0.1 | 80.4* | 0.3
COc1cn(CC(=O)Nc2ccccc2C)c(CSc2nc(C)cc(C)n2)cc1=O | -10.5 | -0.1 | -11.2 | -2.4
CCOC(=O)c1sc2nc(SCC(=O)c3ccccc3)n(Cc3ccc(Cl)cc3)c(=O)c2c1C | 0.4 | -0.1 | -8.5 | -0.7
O=C(CN1CCCC(c2nc3ccccc3[nH]2)C1)NC1CCCCC1 (configuration not stated) | 7.1 | 0.1 | 7.0 | 0.3
O=C(CNC(=O)c1ccc(Br)o1)OCC(=O)N1CCCC1=O | -0.4 | 0.0 | 2.2 | -1.5
CSc1ccccc1C(=O)Nc1nc(-c2ccc(C#N)cc2)cs1 | -7.2 | -0.1 | -2.3 | 2.8
O=C(O)c1cccc(NC(=S)N/N=C/c2cc(Cl)ccc2O)c1 | 90.8* | -0.9 | -11.6 | -1.8
CCN(CC)c1ccc(C(=O)c2ccc(N(CC)CC)cc2)cc1 | 1.2 | 0.2 | 33.8* | 2.1
Cc1cc2nc3ccc(N(C)C)cc3nc2cc1N | 57.8* | 0.0 | 32.4* | -6.1
COc1ccccc1NS(=O)(=O)c1cccc(S(=O)(=O)Nc2ccccc2OC)c1 | 7.3 | -0.1 | 9.0 | -0.6
COc1cccc(OCc2nc3cc(-c4cn[nH]c4C)ccc3c(=O)[nH]2)c1 | 25.9 | 0.4 | 56.0* | -0.9
CC(C)c1ccc2oc(-c3ccc(NC(=O)COc4ccc(Cl)cc4)cc3)nc2c1 | 8.8 | 0.0 | -6.2 | -1.0
C/C=C/COC(=O)c1[nH]c2c(c1C)C(=O)CC(c1ccco1)C2 (configuration not stated) | 10.0 | -0.1 | 56.9* | 1.9
Cc1cc2cc(CNC(=O)C(=O)c3c(C)[nH]c4ccccc34)ccc2[nH]1 | -10.6 | -0.1 | 5.1 | -0.8
C=CCn1c(SCC(=O)OCC)nc2sc3c(c2c1=O)CCC(C(C)(C)C)C3 (configuration not stated) | 2.0 | 0.2 | 37.5* | -0.4
Cc1nc2ccccc2n1CC1CCN(CC(=O)Nc2ccc(F)cc2F)CC1 | -6.9 | 0.0 | 54.5* | -1.1
O=C1Nc2cc([N+](=O)[O-])ccc2OC1CCO (configuration not stated) | 1.1 | 0.0 | -2.8 | 0.8
COc1ccc(S(=O)(=O)Oc2ccc(C=C3C(=O)NC(=S)NC3=O)cc2OC)cc1 | -6.0 | -0.1 | 53.5* | 0.3
CCCCN(C)CCCN(Cc1cccs1)C(=S)Nc1ccc(Cl)c(C)c1 | 4.8 | -0.1 | 12.8 | -0.2
CCOC(=O)c1c(C)n(C)c2ccc(O)c(S(=O)(=O)c3ccc(OC)cc3)c12 | -1.5 | 0.0 | -1.0 | 0.1
COc1ccccc1N(CC(N)=O)S(C)(=O)=O | -2.5 | 0.5 | -3.7 | -0.8
C/C(=N\Nc1nc(C)cc(=O)[nH]1)c1ccccc1 | -17.6 | 0.2 | 9.4 | 1.5
COc1cccc(C2(O)CSC3=C(C#N)C(c4cccc(F)c4)CC(=O)N32)c1 (configuration not stated) | -23.4 | -0.6 | 48.1* | 0.0
O=C(COC(=O)c1cc(O)c(O)c(O)c1)Nc1ccc(F)cc1 | 67.9* | 0.4 | 6.3 | -2.3
SMILES | MITF primary | FBW7 activator | TEAD-YAP block | GPR151 activ
O=C(Nc1c(Cl)cc([N+](=O)[O-])cc1Cl)c1cc(Cl)ccc1O | 0.2 | -0.1 | 66.6* | 4.7
O=C(Cc1ccc([N+](=O)[O-])cc1)OCC(=O)c1ccc2ccccc2c1 | 20.4 | -0.1 | 46.4* | 1.1
Oc1ccc(N=Cc2ccc[nH]2)cc1N=Cc1ccc[nH]1 | 86.9* | -0.4 | -2.1 | 2.1
N#Cc1cc2cc3c(cc2nc1SCC(=O)NCC1CCCO1)OCCO3 (configuration not stated) | 4.7 | 0.1 | 55.1* | 0.7
COc1cc(CN2CCCCCC2)cc(OC)c1O | 17.6 | 0.1 | 10.0 | 2.6
COc1ccc2oc(=O)c(C(=O)n3ccnc3C)cc2c1 | 10.1 | 0.2 | 5.1 | 0.5
COc1ccc(NC(=O)c2cc([N+](=O)[O-])ccc2O)cc1 | -6.7 | 0.6 | 86.0* | -9.8
COC(CNC(=O)c1ccc2c(c1)N=C(C)c1c(C)ccc(C)c1S2)OC | 1.0 | -0.2 | 58.5* | -0.6
CCc1ccc(-c2cn3nc(C)c(C)nc3n2)cc1 | -1.1 | 0.3 | 92.1* | -7.5
O=C(O)c1ccc(C(=O)Nc2ccccc2S(=O)(=O)Nc2nccs2)cc1 | 9.3 | 3.7* | -3.9 | -0.8
CCOC(=O)N1CCc2c(sc3ncn(CC(=O)c4ccccc4)c(=O)c23)C1 | 4.2 | 0.7 | 48.8* | 0.3
COc1cc(OC)cc(-c2cc3nc(C)c(CCC(=O)NCc4ccccc4)c(C)n3n2)c1 | -7.4 | 0.2 | 39.4* | -0.6
COc1cc(Nc2nc(-c3cccc(C(C)=O)c3)nc3nc[nH]c23)cc(OC)c1OC | 10.0 | 1.9* | 30.2 | 0.1
CC(C)CC(=O)N1CCC(c2nc3c(nnn3Cc3ccc(F)cc3)c(=O)[nH]2)CC1 | -0.5 | -0.2 | 2.0 | 1.4
